Reference: PubChem BioAssay (Tox21)
Results filed as inconclusive are left out. Calls of active or inactive are those of the source. Unless noted, calls come from the whole dose curve; as a rule, active = well fitted curve in the direction sought with a large enough effect in the repeat runs; inconclusive = weak or mixed curves; inactive = no such curve, though single readings can be large; an effect the other way counts as inactive or inconclusive.

Key:
[1] = qHTS assay to identify aromatase inhibitors - cell viability counter screen (AID 743084);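 note: cells stimulated with testosterone during compound exposure; nearly all actives have a fitted effect of over 55% in size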
[2] = biological target: Aryl hydrocarbon receptor (Homo sapiens) (UniProt P35869); experiment: qHTS assay to identify small molecule that activate the aryl hydrocarbon receptor (AhR) signaling pathway (AID 743085);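 note: HG2L7.5c1 human HepG2 liver cells with stably integrated DRE-driven firefly reporter; series mostly up to about 70 µM; nearly all actives have a fitted effect of over 15% in size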
Sequence of Aryl hydrocarbon receptor (Homo sapiens) (P35869 whole entry, looked up): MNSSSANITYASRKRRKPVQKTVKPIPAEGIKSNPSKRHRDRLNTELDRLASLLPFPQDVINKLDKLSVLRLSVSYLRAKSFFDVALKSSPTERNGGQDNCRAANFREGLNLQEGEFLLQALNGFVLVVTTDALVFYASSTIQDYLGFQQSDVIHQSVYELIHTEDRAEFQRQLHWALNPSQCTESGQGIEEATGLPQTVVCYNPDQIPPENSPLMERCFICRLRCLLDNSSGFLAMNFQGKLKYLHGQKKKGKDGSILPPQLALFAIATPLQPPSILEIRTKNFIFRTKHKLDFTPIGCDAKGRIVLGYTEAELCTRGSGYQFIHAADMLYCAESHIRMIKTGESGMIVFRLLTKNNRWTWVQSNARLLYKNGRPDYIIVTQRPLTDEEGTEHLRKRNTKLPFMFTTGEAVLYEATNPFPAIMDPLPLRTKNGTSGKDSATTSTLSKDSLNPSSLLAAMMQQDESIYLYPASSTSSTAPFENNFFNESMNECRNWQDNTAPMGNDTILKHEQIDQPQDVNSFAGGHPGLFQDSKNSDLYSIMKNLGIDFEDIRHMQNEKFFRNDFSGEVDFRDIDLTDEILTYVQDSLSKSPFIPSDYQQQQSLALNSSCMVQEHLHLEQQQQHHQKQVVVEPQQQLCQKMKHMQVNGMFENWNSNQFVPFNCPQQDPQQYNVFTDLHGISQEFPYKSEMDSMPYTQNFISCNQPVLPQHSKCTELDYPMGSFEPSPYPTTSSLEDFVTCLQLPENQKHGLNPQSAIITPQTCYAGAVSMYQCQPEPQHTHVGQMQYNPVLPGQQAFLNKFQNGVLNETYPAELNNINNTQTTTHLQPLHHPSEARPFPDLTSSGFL
Procedure, shortened: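 Compounds were tested in HepG2 hepatocellular carcinoma cells harbouring a stably integrated luciferase gene under control of 20 DREs. Increased reporter signal after 24 h treatment at 37C was taken as AhR activation.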

[3] = qHTS assay to identify small molecule that activate the aryl hydrocarbon receptor (AhR) signaling pathway - cell viability counter screen (AID 743086);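 note: HepG2 liver cells carrying the AhR DRE luciferase reporter; series mostly up to about 70 µM; nearly all actives have a fitted effect of over 45% in size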
Procedure, shortened: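 HepG2-AhR-luc (HG2L7.5c1) cells, 4000/well, were preincubated 5 h at 37C, exposed to compound in qHTS format for 24 hr at 37C, then given CellTiter-Fluor for 30 min; viability was read as fluorescence in the reporter wells.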

[4] = biological target: Peroxisome proliferator-activated receptor gamma (Homo sapiens) (UniProt P37231); experiment: qHTS assay to identify small molecule agonists of the peroxisome proliferator-activated receptor gamma (PPARg) signaling pathway (AID 743094; active = well fitted activation curve with a large enough effect in the signal ratio in the repeat runs, not every such curve was filed as active; the % refers to the signal ratio)
Sequence of Peroxisome proliferator-activated receptor gamma (Homo sapiens) (P37231 whole entry, looked up): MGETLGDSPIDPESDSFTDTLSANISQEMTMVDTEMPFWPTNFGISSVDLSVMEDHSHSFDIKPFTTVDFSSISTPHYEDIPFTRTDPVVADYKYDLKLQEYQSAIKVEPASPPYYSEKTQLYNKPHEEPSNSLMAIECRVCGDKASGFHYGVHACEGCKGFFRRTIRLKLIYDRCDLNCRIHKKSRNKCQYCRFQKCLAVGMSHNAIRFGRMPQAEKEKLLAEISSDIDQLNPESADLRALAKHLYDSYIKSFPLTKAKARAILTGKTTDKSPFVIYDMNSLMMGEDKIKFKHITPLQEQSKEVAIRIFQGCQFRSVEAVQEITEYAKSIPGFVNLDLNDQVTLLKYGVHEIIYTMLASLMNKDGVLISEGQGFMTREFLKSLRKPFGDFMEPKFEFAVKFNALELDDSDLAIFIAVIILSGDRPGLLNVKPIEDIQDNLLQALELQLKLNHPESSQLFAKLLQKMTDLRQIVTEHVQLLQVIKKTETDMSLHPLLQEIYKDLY
Procedure, shortened: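 Agonist activity was taken from a beta-lactamase reporter (FRET substrate, 1 h at room temperature) in HEK293H cells carrying a PPARg UAS-bla construct. Compounds in DMSO were incubated 17 h at 37C after a 5 h cell pre-incubation.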

[5] = biological target: Peroxisome proliferator-activated receptor gamma (Homo sapiens) (UniProt P37231); experiment: qHTS assay to identify small molecule antagonists of the peroxisome proliferator-activated receptor gamma (PPARg) signaling pathway (AID 743191; calls by dose curve; note: series mostly up to about 63 µM; nearly all actives have a fitted effect of over 30% in size)
Procedure, shortened: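 GeneBLAzer PPARg UAS-bla HEK293H cells carrying a UAS-driven beta-lactamase reporter were plated at 3000 cells/well, preincubated 5 h at 37C, then given compound for 17 h at 37C; LiveBLAzer B/G FRET substrate was read after 1 h at room temperature.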

[6] = qHTS assay to identify small molecule antagonists of the peroxisome proliferator-activated receptor gamma (PPARg) signaling pathway - cell viability counter screen (AID 743194); conditions: Potency: co-treated with 50 nM rosiglitazone unless noted; note: nearly all actives have a fitted effect of over 55% in size
Procedure, shortened: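 PPARg-UAS-bla HEK293H cells were plated, rested 5 h at 37 C, then treated with compounds plus rosiglitazone (50 nM final) for 17 h at 37 C; viability was then read by CellTiter-Glo luminescence after 30 min at room temperature.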

[7] = qHTS assay for small molecule agonists of the antioxidant response element (ARE) signaling pathway (AID 743202; active = well fitted activation curve with a large enough effect in the signal ratio in the repeat runs, not every such curve was filed as active; the % refers to the signal ratio)
Procedure, shortened: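 Following a 16 h, 37 C exposure of reporter HepG2 cells (ARE-driven beta-lactamase, 2,000 cells/well) to compounds, FRET substrate was applied for 2 h at room temperature and fluorescence intensity recorded.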

[8] = qHTS assay for small molecule agonists of the antioxidant response element (ARE) signaling pathway - cell viability counter screen (AID 743203; calls by dose curve; note: nearly all actives have a fitted effect of over 55% in size)
Procedure, shortened: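 Viability counter screen: CellTiter-Glo luminescence, read after 30 min at room temperature, in ARE-bla HepG2 wells. Compound exposure lasted 16 h at 37C/5% CO2, following a 5 h pre-incubation of the cells after plating.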

[9] = qHTS assay for small molecule activators of the heat shock response signaling pathway - cell viability counter screen (AID 743209); note: nearly all actives have a fitted effect of over 50% in size
Procedure, shortened: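 Cytotoxicity counter screen run in the same wells as the heat-shock bla reporter assay: HeLa HSE-bla cells, 5 h compound exposure at 37 C, viability read by CellTiter-Glo luminescence.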

[10] = qHTS assay for small molecule activators of the heat shock response signaling pathway (AID 743210; active = well fitted activation curve with a large enough effect in the signal ratio in the repeat runs, with a control signal flat, not every such curve was filed as active; the % refers to the signal ratio; note: series mostly up to about 63 µM)
Procedure, shortened: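 Heat shock element–beta-lactamase HeLa reporter cells; qHTS with compounds for 5 h at 37 C; detection by FRET substrate fluorescence after 2.5 h at RT.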

[11] = qHTS assay to identify small molecule agonists of the peroxisome proliferator-activated receptor delta (PPARd) signaling pathway - cell viability counter screen (AID 743211); note: nearly all actives have a fitted effect of over 55% in size
Procedure, shortened: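 Counter screen for cytotoxicity run in parallel with the PPARd reporter screen. Beta-lactamase reporter HEK293H cells exposed to compounds 17 h; ATP-based CellTiter-Glo luminescence quantified viability.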

[12] = qHTS assay to identify small molecule antagonists of the peroxisome proliferator-activated receptor delta (PPARd) signaling pathway - cell viability counter screen (AID 743213); note: nearly all actives have a fitted effect of over 50% in size
Procedure, shortened: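 In this counter screen, HEK293H cells carrying a UAS-beta-lactamase reporter are co-treated with test compounds and 300 nM L165041 (final) for 17 h at 37 C; cell viability is quantified by CellTiter-Glo luminescence.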

[13] = biological target: Peroxisome proliferator-activated receptor delta (Homo sapiens) (UniProt Q03181); experiment: qHTS assay to identify small molecule antagonists of the peroxisome proliferator-activated receptor delta (PPARd) signaling pathway (AID 743215; active = well fitted inhibition curve with a large enough effect in the signal ratio in the repeat runs, not every such curve was filed as active; the % refers to the signal ratio;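 note: cells stimulated with agonist L165041 at 300 nM final during compound exposure; series mostly up to about 62 µM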)
Sequence of Peroxisome proliferator-activated receptor delta (Homo sapiens) (Q03181 whole entry, looked up): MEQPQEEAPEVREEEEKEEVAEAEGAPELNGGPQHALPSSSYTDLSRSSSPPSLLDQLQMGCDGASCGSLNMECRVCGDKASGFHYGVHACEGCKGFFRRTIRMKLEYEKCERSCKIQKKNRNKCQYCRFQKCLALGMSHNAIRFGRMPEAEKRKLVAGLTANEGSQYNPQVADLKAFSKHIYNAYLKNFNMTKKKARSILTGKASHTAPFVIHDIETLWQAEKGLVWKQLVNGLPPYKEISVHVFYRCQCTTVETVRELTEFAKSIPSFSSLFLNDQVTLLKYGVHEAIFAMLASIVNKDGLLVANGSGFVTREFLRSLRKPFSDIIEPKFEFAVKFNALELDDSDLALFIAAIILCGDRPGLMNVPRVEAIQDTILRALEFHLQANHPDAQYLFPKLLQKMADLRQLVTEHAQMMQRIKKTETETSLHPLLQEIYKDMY
Procedure, shortened: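 Agonist L165041 (300 nM final) added with compound to PPARd-bla HEK293H UAS-bla reporter cells; 17 h incubation at 37 C. Read-out: LiveBLAzer FRET substrate, 2 h at room temperature, fluorescence intensity.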

[14] = biological target: Bile acid receptor (Homo sapiens) (UniProt Q96RI1); experiment: qHTS assay to identify small molecule antagonists of the farnesoid-X-receptor (FXR) signaling pathway (AID 743217; active = well fitted inhibition curve with a large enough effect in the signal ratio in the repeat runs, not every such curve was filed as active; the % refers to the signal ratio)
Sequence of Bile acid receptor (Homo sapiens) (Q96RI1 whole entry, looked up): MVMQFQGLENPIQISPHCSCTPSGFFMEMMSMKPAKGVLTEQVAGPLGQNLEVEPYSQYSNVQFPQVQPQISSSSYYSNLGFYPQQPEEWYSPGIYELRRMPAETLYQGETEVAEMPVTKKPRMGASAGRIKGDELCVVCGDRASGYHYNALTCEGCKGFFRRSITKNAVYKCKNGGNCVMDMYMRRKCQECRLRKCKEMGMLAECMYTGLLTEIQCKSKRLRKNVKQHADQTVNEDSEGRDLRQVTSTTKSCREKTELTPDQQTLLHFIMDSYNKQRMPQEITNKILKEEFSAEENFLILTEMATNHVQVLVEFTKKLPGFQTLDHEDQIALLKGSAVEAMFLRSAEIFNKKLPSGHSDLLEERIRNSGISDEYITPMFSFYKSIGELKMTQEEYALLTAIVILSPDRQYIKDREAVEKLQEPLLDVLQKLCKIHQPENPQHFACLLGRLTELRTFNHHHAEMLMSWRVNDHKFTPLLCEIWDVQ
Procedure, shortened: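 Antagonist mode: chenodeoxycholic acid at 50 uM final stimulates a UAS-driven beta-lactamase reporter in HEK 293T FXR-bla cells during 16 h, 37C compound exposure. Read-out is FRET substrate fluorescence after 2 h at room temperature.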

[15] = qHTS assay to identify small molecule agonists of the farnesoid-X-receptor (FXR) signaling pathway - cell viability counter screen (AID 743218); note: nearly all actives have a fitted effect of over 45% in size
Procedure, shortened: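 Viability counter screen in the same wells: CellTiter-Glo luminescence, 30 min room-temperature incubation, measured after the beta-lactamase read. Cells were GeneBLAzer FXR-UAS-bla HEK 293T, compound-treated 16 h at 37C.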

[16] = biological target: Bile acid receptor (Homo sapiens) (UniProt Q96RI1); experiment: qHTS assay to identify small molecule agonists of the farnesoid-X-receptor (FXR) signaling pathway (AID 743220; active = well fitted activation curve with a large enough effect in the signal ratio in the repeat runs, not every such curve was filed as active; the % refers to the signal ratio)
Procedure, shortened: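 FXR-UAS-bla HEK 293T cells carrying a UAS-driven beta-lactamase reporter were plated for 5 h at 37C/5% CO2, then exposed to DMSO-dissolved Tox21 10K compounds for 16 h at 37C. A LiveBLAzer B/G FRET substrate was loaded for 2 h at room temperature before fluorescence reading.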

[17] = qHTS assay to identify small molecule antagonists of the farnesoid-X-receptor (FXR) signaling pathway - cell viability counter screen (AID 743221; active = well fitted cell-killing curve with a large enough effect in the repeat runs, not every such curve was filed as active; note: nearly all actives have a fitted effect of over 50% in size)
Procedure, shortened: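 Multiplexed counter screen: viability of FXR-bla HEK 293T cells under agonist stimulation by chenodeoxycholic acid (50 uM, final) and test compound for 16 h at 37 C, measured by CellTiter-Glo luminescence in the reporter wells.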

[18] = biological target: Vitamin D3 receptor (Homo sapiens) (UniProt P11473); experiment: qHTS assay to identify small molecule agonists of the vitamin D receptor (VDR) signaling pathway (AID 743222; calls by dose curve)
Sequence of Vitamin D3 receptor (Homo sapiens) (P11473 whole entry, looked up): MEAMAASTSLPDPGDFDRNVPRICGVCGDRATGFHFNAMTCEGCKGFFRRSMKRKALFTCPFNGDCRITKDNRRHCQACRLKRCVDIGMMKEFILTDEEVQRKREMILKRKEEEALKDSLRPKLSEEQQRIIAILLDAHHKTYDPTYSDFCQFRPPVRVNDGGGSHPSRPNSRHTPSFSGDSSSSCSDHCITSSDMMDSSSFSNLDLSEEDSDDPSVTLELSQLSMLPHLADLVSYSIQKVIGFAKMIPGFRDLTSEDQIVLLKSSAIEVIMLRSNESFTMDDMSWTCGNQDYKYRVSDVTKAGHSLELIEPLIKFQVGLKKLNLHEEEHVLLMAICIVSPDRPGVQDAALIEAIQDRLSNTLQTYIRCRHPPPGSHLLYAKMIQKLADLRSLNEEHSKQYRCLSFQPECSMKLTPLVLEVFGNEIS
Procedure, shortened: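 Agonist mode, beta-lactamase reporter: fluorescence from LiveBLAzer B/G FRET substrate (2 h, room temperature) read after 16 h compound treatment at 37 C of VDR-bla cells, which were pre-incubated 4 h after seeding.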

[19] = biological target: Vitamin D3 receptor (Homo sapiens) (UniProt P11473); experiment: qHTS assay to identify small molecule antagonists of the vitamin D receptor (VDR) signaling pathway (AID 743223; active = well fitted inhibition curve with a large enough effect in the signal ratio in the repeat runs, not every such curve was filed as active; the % refers to the signal ratio)
Procedure, shortened: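 Cells carrying a VDR-driven beta-lactamase reporter (VDR-bla) were co-treated with compound and 3 nM final 1alpha,25-dihydroxyvitamin D3 for 16 h at 37C; reporter activity was measured as FRET substrate fluorescence after 2 h at room temperature.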

[20] = biological target: Peroxisome proliferator-activated receptor delta (Homo sapiens) (UniProt Q03181); experiment: qHTS assay to identify small molecule agonists of the peroxisome proliferator-activated receptor delta (PPARd) signaling pathway (AID 743212; calls by dose curve)
Procedure, shortened: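 Beta-lactamase reporter read by fluorescence (LiveBLAzer B/G FRET, 2 h, room temperature). Test agents, in DMSO, incubated at 37 C with PPARd-bla HEK293H cells.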

Measured: Potency

Cc1ccc(Cl)cc1
not listed: [20]
inactive: all other assays above

CC(=O)OC(C)(C)C1CC=C(C)CC1 (stereo not drawn)
not listed: [9] | [14] | [16]
inactive: all other assays above

CC(=O)OCCC(C)C
not listed: [14] | [16] | [18] | [19]
inactive: all other assays above

CCCCCCCC(=O)O
not listed: [5] | [9] | [13] | [14] | [16] | [20]
inactive: all other assays above

CC1(C)C(=O)N(Cl)C(=O)N1Cl
not listed: [9] | [13] | [14] | [16] | [20]
inactive: all other assays above

O=C1C(N(CO)C(=O)NCO)N(CO)C(=O)N1CO (stereo not drawn)
not listed: [5] | [13] | [14] | [16] | [20]
inactive: all other assays above

Cc1ccccc1Cl
inactive: all assays above

OCc1ccc(Cl)cc1Cl
not listed: [9] | [16] | [20]
inactive: all other assays above
